Abeta yeast res: qHTS for compounds that reverse cellular toxicity of Amyloid beta (A-beta) peptide in yeast: Primary Screen | yeast expressing A-beta42, growth rescue, OD600, 48 h; response scale: 0% DMSO, 100% iron-clioquinol control | Potency, µM (top dose mostly 46.1 µM), most hits filed as activators | 410,000 compounds, 0.063% hits; further: potency means the concentration at half of the fitted maximal effect; nearly all actives have a fitted effect of over 55% in size
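Growth rescue measured by 600 nm absorbance after 48 h yeast culture at 30 C with compound. Values normalized between DMSO and an equimolar ferric chloride plus clioquinol control.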
aSyn rescue: qHTS of alpha-syn Inhibitors; Yeast expressing alpha-synuclein, growth rescue, BacTiter-Glo, 24 h; Potency, µM (titrated, usually from 46.1 µM), without a hit: at the top dose growth rescue (activation), actives largely listed as activators; 370,000 compounds, 0.14% hits; further: potency means the concentration at half of the fitted maximal effect; % of control where 0% means no effect; nearly all actives have a fitted effect of over 65% in size
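Galactose-induced alpha-syn yeast (OD600=0.02, raffinose-pregrown) + pinned cpd, 24 hr, 30 deg C; growth by BacTiter-Glo luminescence. Growth restoration scores as activation.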
TDP-43 yeast inh: qHTS of TDP-43 Inhibitors; 410,000 compounds, 1.8% hits; Potency, µM (top dose mostly 46.1 µM), for inactives: top-dose growth rescue (activation), hits mostly activators; TDP-43 expressing yeast growth rescue, BacTiter-Glo, 24 h; AID 652104, 2013; further: potency means the concentration at half of the fitted maximal effect; % of control where 0% means no effect; nearly all actives have a fitted effect of over 50% in size
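Cell-based yeast growth screen: TDP-43 expression induced in galactose, inoculum OD600=0.02 after raffinose pregrowth to mid-log. Read-out BacTiter-Glo luminescence at 24 hr, 30 deg C; inhibition of toxicity seen as signal increase.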
PTHR1 agonist: qHTS for PTHR1 Agonists: Primary Screen; HEK293 GP2 PTHR1 cells, GloSensor cAMP luminescence, 1 h; Potency, µM (top dose mostly 115 µM), for the others: at the highest dose activation, hits mostly activators; 410,000 compounds, 0.075% hits; further: potency means the concentration at half of the fitted maximal effect; nearly all actives have a fitted effect of over 55% in size
Target sequence (Q03431 whole entry, looked up): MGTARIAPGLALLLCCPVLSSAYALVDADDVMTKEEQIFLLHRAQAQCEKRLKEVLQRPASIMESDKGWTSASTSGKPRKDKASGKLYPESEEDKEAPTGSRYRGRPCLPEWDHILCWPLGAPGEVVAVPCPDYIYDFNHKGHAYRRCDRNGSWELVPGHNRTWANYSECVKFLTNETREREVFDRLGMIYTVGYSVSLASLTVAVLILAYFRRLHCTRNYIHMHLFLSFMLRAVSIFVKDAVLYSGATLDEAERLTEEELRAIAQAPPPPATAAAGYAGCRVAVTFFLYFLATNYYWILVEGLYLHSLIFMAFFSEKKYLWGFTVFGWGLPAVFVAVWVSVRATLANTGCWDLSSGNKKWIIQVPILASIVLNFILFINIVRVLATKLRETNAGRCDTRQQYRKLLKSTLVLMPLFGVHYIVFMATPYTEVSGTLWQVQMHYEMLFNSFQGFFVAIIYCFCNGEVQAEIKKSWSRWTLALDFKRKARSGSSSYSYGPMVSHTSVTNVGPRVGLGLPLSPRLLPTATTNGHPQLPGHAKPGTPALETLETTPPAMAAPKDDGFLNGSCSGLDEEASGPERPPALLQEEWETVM
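HEK-293-derived GP2 cells expressing PTHR1 and a GloSensor cAMP reporter, 3,000/well, plated overnight, given luciferin plus IBMX (each 0.5 mM as added) for 1 h at 37 °C, then compound for 1 h at 37 °C. Luminescence was read after 15 min at room temperature.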
FUS yeast rescue: qHTS for Suppressors of FUS Proteinopathy: Primary screen using FUS-linked yeast assay; S. cerevisiae FUS-expressing, growth rescue, OD600, 24 h; Potency, µM (highest dose often 76.6 µM), usual class: activators; 390,000 compounds, 0.24% hits;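 further: potency means the concentration at half of the fitted maximal effect; plate controls were DMSO vehicle for no effect and reference control for full effect; nearly all actives have a fitted effect of over 55% in size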
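Read-out: OD at 600 nm after 24hr at 30C, reporting rescue of FUS-induced yeast toxicity. Cells at OD 0.005 in galactose (2%) minimal medium; compounds tested in a dilution series; CP55940 titration from 92uM final as control.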
LDHA block: qHTS assay for inhibitors of human lactate dehydrogenase. L-lactate dehydrogenase A chain (Homo sapiens), P00338. purified LDHA, NADH/diaphorase-resazurin fluorescence; stronger effect = lower value. activity change, % (values are at about 110 or 230 µM). 480,000 compounds, 0.15% hits; in the data active means activity change below about -30%;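 further: plate controls were DMSO wells for no effect and wells without enzyme for full effect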
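Human LDH5 at 2 nM final in Tris HCl pH 7.4 with 0.06 mM NADH and 0.2 mM pyruvate, reacted 5 minutes at room temperature. Remaining NADH coupled via diaphorase/resazurin; resorufin fluorescence read at 0 and 20 minutes, normalized to enzyme-free and DMSO wells.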
The depositor's hits bear a star; i = inactive; ? = inconclusive; · = no result shown; [ ] = remark or other dose. Compounds with a hit are over-represented: about 1.9% of the library has one in this group of screens. Unless noted, the call rests on the fitted dose curve; in most records, active means well fitted curve in the direction sought with a large enough effect; inconclusive means small, poorly fitted or top-dose-only effect, or another doubt; inactive means no such curve, though single readings can be large; an effect the other way counts as inactive or inconclusive.

SMILES	Abeta yeast res	aSyn rescue	TDP-43 yeast inh	PTHR1 agonist	FUS yeast rescue	LDHA block
COc1ccc(-c2ccc(C(=O)Nc3ccccc3)c3occc23)c(C)c1	i	-12.2%	0.0%	-95.0%	i	-5.2
Cc1nc(/C=C/C(=O)N(C)Cc2cccs2)cs1	·	·	·	·	·	-2.2
Nc1ccc2oc(=O)c3ccccc3c2c1	i	19.5%	12.6µM*	i	·	-3.8
Cc1sc(N)c(C#N)c1-c1ccccc1	·	·	·	·	·	8.5
COc1ccc(-c2ccc3[nH]c4c(c3c2)CCN2C(=O)[C@@H]([C@H](C)O)[C@@H](N(C)C(=O)Nc3cc(Cl)cc(Cl)c3)C[C@@H]42)cc1	i	1.1%	0.0%	-16.3%	?	-3.2
COc1ccc(S(=O)(=O)NCc2cccn2Cc2cc(C)ccc2C)cc1OC	i	·	35.5µM*	-11.5%	i	-2.7
O=C1CCCCC1C(Nc1ccc(Br)cc1)c1ccccc1 (stereo not given)	i	19.3%	12.6µM*	-19.5%	i	-1.6
O=C(/C=C\c1ccccc1)Nc1ccc(NC(=O)c2ccco2)cc1	i	6.6%	35.5µM*	-3.7%	i	-14.7
CCc1ccc(OC(=O)c2ccccc2F)cc1	·	·	·	·	·	2.3
COc1cccc(CNC(=O)c2cc(C3CC3)nc3c2cnn3C(C)C)c1	i	0.5%[1.84 µM]	17.8µM*	-25.9%	?	0.7
CCOCCCNC(=O)N1CCN(S(=O)(=O)c2ccc3c(ccn3C)c2)CC1	i	-6.2%	-13.8%	?	i	-1.3
Cc1ccccc1CN1CCC(CNC(=O)c2cccc3c2SCCC3=O)CC1	·	·	·	·	·	3.0
N/C(=N\OC(=O)c1cccc(Br)c1)c1ccccn1	i	-9.9%	11.2µM*	-29.4%	i	-2.3
COc1ccccc1NC(=O)Cc1cnc(-n2cccc2)s1	·	·	·	·	·	7.7
COc1ccc(CNC(=O)c2ccc(Sc3ccc(Cl)cc3)c(NC(C)=O)c2)c(OC)c1	i	·	22.4µM*	-66.9%	i	-8.0
Cc1cc(C)nc(SCC2COc3ccccc3O2)n1 (stereo not given)	i	9.3%	14.1µM*	i	i	-5.7
CCOC(=O)C1CCCN(C(=O)c2cc(-c3ccccc3)cs2)CC1 (stereo not given)	i	-4.9%	17.8µM*	i	i	-3.7
CC(C)CC(=O)O/N=C1\C(=O)N(c2ccccc2)c2ccccc21	i	1.4%	-13.7%	-25.5%	i	2.3
O=C(N/N=C/c1ccc(O)cc1)NC12CC3CC(CC(C3)C1)C2	i	-8.0%	11.2µM*	-19.5%	i	-8.2
C=CCOn1c(C)c(C(C)=O)c2c3no[n+]([O-])c3ccc21	i	5.4%	7.08µM*	i	i	-1.4
Fc1ccc(-c2nc3c(Cl)cc(C(F)(F)F)cn3c2Cc2cccc(F)c2)cc1	i	7.3%	1.4%	1.2%	i	0.4
O=C(O)c1cc2c(ncc3c(=O)n(-c4ccccc4)[nH]c32)s1	i	-5.4%	0.3%	-11.7%	i	-34.6*
CCCOc1ccccc1C(=O)Nc1cccc(-c2nc3ccccc3o2)c1	·	·	·	·	·	1.0
Cc1nc(-c2ccc(F)cc2)sc1CCNC(=O)Cc1ccc(F)cc1	i	·	?	-21.3%	i	-3.1
Clc1cccc(C=Nc2cccc3ccccc23)c1Cl	·	·	·	·	·	23.7
